In the library only some 4.6% were active in any assay of this set; here they are far more common.
KKLEB cytotox = reduces viability of KKLEB cystic fibrosis airway cells | KKLEB CF airway cells viability, ATPlite luminescence, overnight; active compounds read low; cells stimulated with P. aeruginosa culture filtrate | activity change (cytotoxicity), % at 5 µM | 360,000 compounds, 0.36% hits | AID 602141;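 active = corrected activity change at or below -50% at 5 µM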
ABHD5 PLIN5 PPI = blocks binding of human ABHD5 to perilipin-5 | Q00G26+Q8WTS1 | 360,000 compounds, 0.78% hits | Split G. princeps luciferase complementation, luminescence, 4 h | AID 602281 | inhibition, % at 4 µM;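 active = inhibition above the mean inhibition across every tested compound plus 3 SD, cut at about 22% in these data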;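 also: 0% = DMSO only wells and the 100% control is not disclosed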
Target sequence (Q00G26 whole entry, looked up): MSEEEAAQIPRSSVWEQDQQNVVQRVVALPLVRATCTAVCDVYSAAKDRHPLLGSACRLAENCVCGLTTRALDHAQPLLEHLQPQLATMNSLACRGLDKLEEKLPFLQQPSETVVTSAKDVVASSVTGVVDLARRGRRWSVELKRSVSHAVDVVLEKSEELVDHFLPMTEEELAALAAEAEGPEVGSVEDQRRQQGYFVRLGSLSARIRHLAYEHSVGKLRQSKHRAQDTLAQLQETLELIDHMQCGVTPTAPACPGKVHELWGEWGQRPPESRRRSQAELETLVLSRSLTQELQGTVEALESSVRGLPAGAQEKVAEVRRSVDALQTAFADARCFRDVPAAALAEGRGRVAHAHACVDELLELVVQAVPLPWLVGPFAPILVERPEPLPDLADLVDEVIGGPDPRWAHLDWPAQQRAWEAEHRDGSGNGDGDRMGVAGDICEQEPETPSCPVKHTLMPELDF
Target sequence (Q8WTS1 whole entry, looked up): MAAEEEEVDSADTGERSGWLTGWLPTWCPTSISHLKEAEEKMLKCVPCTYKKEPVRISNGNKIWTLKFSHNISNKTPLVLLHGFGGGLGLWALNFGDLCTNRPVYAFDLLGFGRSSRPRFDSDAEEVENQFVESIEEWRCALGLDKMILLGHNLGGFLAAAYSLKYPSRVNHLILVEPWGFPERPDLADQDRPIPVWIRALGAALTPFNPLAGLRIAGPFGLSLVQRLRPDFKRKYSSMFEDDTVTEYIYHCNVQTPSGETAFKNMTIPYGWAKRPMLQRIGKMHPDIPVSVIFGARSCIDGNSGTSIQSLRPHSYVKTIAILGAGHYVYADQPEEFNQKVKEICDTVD
Peg3 promoter = inhibitors of Peg3 promoter; HeLa PEG-Prom luciferase reporter, luminescence, overnight; inhibition, % at 20 µM; 360,000 compounds, 1.7% hits; AID 588405;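 active = inhibition of at least 50% at 20 µM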
HIF-2a inh = blocks HIF-2a reporter activity; 786-0 RCC cells HIF-2a reporter, luciferase luminescence, overnight; 360,000 compounds, 0.72% hits; inhibition, % at 18.8 µM;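 active = inhibition of the luminescence signal of 40% or more relative to plate controls, in a single-dose primary screen at 18.75 µM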
CF NFkB block = blocks PAF-induced NF-kB reporter in cystic fibrosis cells; 360,000 compounds, 0.86% hits; AID 588850; inhibition, % at 5 µM; KKLEB NF-kB-GFP reporter, GFP fluorescence overnight;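 active = at least 50% inhibition at 5 µM, scaled per plate between neutral and stimulator controls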;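 also: PAF is a Pseudomonas aeruginosa culture filtrate used as stimulus; plate controls were PAF-stimulated DMSO wells for no effect and unstimulated DMSO wells for full effect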
Mdm2-MdmX inh = inhibitors of human Mdm2/MdmX interaction. 330,000 compounds, 3% hits. AID 485346. inhibition, % at 8 µM. SaOS-2 split-luciferase Mdm2/MdmX complementation, luminescence;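 active = inhibition of at least 50% at 8 µM in the primary screen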
The depositor's hits bear a star.

For COc1ccc(N2C(=O)CC(NNC(=O)c3cccnc3)C2=O)cc1 (stereo not drawn) the results were KKLEB cytotox -6, ABHD5 PLIN5 PPI -4, Peg3 promoter -7, HIF-2a inh 8, CF NFkB block -6 and Mdm2-MdmX inh -14.
`Cc1c(NC(=O)CSc2nnc(-c3ccncc3)n2C)c(=O)n(-c2ccccc2)n1C` gave KKLEB cytotox 8, ABHD5 PLIN5 PPI -2, Peg3 promoter -2, HIF-2a inh 17 and CF NFkB block -19.
Screening OC(CON=C1c2ccccc2-c2ccccc21)CN1CCNCC1 (stereo not drawn) returned KKLEB cytotox 5, ABHD5 PLIN5 PPI 13, Peg3 promoter 57*, HIF-2a inh 8, CF NFkB block -16 and Mdm2-MdmX inh 33.
Screening CCN(CC)c1ccc(N2C(=O)/C(=C/c3cccnc3)SC2=S)cc1 returned KKLEB cytotox -39, ABHD5 PLIN5 PPI -8, Peg3 promoter 11, HIF-2a inh 8, CF NFkB block 56* and Mdm2-MdmX inh 8.
`CCCCCCN1CCN(C2CN(Cc3cn(Cc4cccc(C(F)(F)F)c4)nn3)S(=O)(=O)C2)CC1` (stereo not drawn) gave ABHD5 PLIN5 PPI -2 and HIF-2a inh 2.
Screening COc1cc(CNCCc2ccc(S(N)(=O)=O)cc2)ccc1OCC(=O)NC1CCCCC1 returned KKLEB cytotox -1, ABHD5 PLIN5 PPI 0, Peg3 promoter -8, HIF-2a inh 18, CF NFkB block 10 and Mdm2-MdmX inh 23.
Screening Clc1ccc(-c2ccc(/C=N/Nc3cc(N4CCOCC4)nc(N4CCOCC4)n3)o2)cc1 returned KKLEB cytotox -1, ABHD5 PLIN5 PPI 2, Peg3 promoter 3, HIF-2a inh -26, CF NFkB block 13 and Mdm2-MdmX inh 43.
C(=C\c1sc(Nc2ccccc2)n[n+]1-c1ccccc1)/c1ccccc1 was read as KKLEB cytotox 0, ABHD5 PLIN5 PPI -4, Peg3 promoter 101*, HIF-2a inh -100 and CF NFkB block -11.
For Nc1nc(-c2ccccc2)c(N=Nc2cccc3ccccc23)s1 the results were KKLEB cytotox 8, ABHD5 PLIN5 PPI 23*, Peg3 promoter 2, HIF-2a inh -32, CF NFkB block 24 and Mdm2-MdmX inh 26.
CCCCCCN1C[C@@H](n2cc(-c3ccc(F)cc3)nn2)[C@H](O)C[C@@H]1c1ccc(OC)cc1 was read as KKLEB cytotox -2, ABHD5 PLIN5 PPI 7, Peg3 promoter 61*, HIF-2a inh -27 and CF NFkB block -16.
For Cc1cc2c(cc1C)N(C(=O)CCl)CCN2C(=O)CCl the results were KKLEB cytotox -5, ABHD5 PLIN5 PPI 4, Peg3 promoter 109*, HIF-2a inh 25 and CF NFkB block 31.
For COc1ccc(OCC(O)CN2CCCCC2)cc1 (stereo not drawn) the results were KKLEB cytotox -3, ABHD5 PLIN5 PPI 6, Peg3 promoter 6, HIF-2a inh -2, CF NFkB block 0 and Mdm2-MdmX inh -29.
`Cc1coc2c(C)c3oc(=O)cc(-c4ccccc4)c3cc12` gave KKLEB cytotox -6, ABHD5 PLIN5 PPI -3, Peg3 promoter 74*, HIF-2a inh 6, CF NFkB block -3 and Mdm2-MdmX inh 17.
O=C(c1cc(C2CC2)on1)N1CCN(C(c2ccccc2)c2ccccc2)CC1 was read as KKLEB cytotox 21, ABHD5 PLIN5 PPI -1, Peg3 promoter 0, HIF-2a inh 19, CF NFkB block 4 and Mdm2-MdmX inh -11.
`CC(OC(=O)c1ccco1)C(=O)Nc1ccc(C(F)(F)F)cc1` (stereo not drawn) gave KKLEB cytotox 18, ABHD5 PLIN5 PPI 14, Peg3 promoter -3, HIF-2a inh -25, CF NFkB block -13 and Mdm2-MdmX inh 3.
Screening CCc1ccccc1NC(=O)CCS(=O)(=O)c1ccc(OC)cc1 returned KKLEB cytotox -7, ABHD5 PLIN5 PPI 1, Peg3 promoter -6, HIF-2a inh 13, CF NFkB block -2 and Mdm2-MdmX inh -15.
`O=C(Cn1ccc2ccccc2c1=O)N1CCN(c2cccc(Cl)c2)CC1` gave KKLEB cytotox 0, ABHD5 PLIN5 PPI 22*, Peg3 promoter 17, HIF-2a inh 20, CF NFkB block 3 and Mdm2-MdmX inh 13.
`CCS(=O)(=O)c1nc(S(=O)(=O)c2ccc(C)cc2)c(NCCCn2ccnc2)s1` gave KKLEB cytotox -20, ABHD5 PLIN5 PPI 1, Peg3 promoter -8, HIF-2a inh 2, CF NFkB block -17 and Mdm2-MdmX inh 20.
Screening O=C(Oc1c(Cl)cc(Cl)c2cccnc12)c1cccc([N+](=O)[O-])c1 returned KKLEB cytotox 13, ABHD5 PLIN5 PPI -1, Peg3 promoter 54*, HIF-2a inh 15, CF NFkB block 13 and Mdm2-MdmX inh 50.
`Cc1ccccc1NC(=O)Cc1nc(COC(=O)CSc2ccc(F)cc2)cs1` gave KKLEB cytotox -11, ABHD5 PLIN5 PPI 4, Peg3 promoter 16, HIF-2a inh 9 and CF NFkB block -23.
For OC[C@H]1O[C@@H](n2cnc3c(NCc4ccco4)ncnc32)[C@H](O)[C@@H]1O the results were KKLEB cytotox -26, ABHD5 PLIN5 PPI 2, Peg3 promoter 40, HIF-2a inh -126 and CF NFkB block 41.
For NC(CCc1ccccc1)c1csc(NC(=O)Nc2cccc(Cl)c2)n1 (stereo not drawn) the results were KKLEB cytotox -18, ABHD5 PLIN5 PPI -12, Peg3 promoter 89*, HIF-2a inh 14 and CF NFkB block 28.
`CN1CCCC(C)(C(=O)Nc2ccc3scnc3c2)C1` (stereo not drawn) gave KKLEB cytotox 21, ABHD5 PLIN5 PPI -11, Peg3 promoter 4, HIF-2a inh 8 and CF NFkB block -8.
`CN1CCN(c2ccccc2NC(=O)c2ccc([N+](=O)[O-])o2)CC1` gave KKLEB cytotox -15, ABHD5 PLIN5 PPI 0, Peg3 promoter 61*, HIF-2a inh -1, CF NFkB block 32 and Mdm2-MdmX inh 32.
For CCOC(=O)c1c(-c2ccc(-c3ccccc3)cc2)csc1NC(=O)C1C2CCC(O2)C1C(=O)O (stereo not drawn) the results were KKLEB cytotox 10, ABHD5 PLIN5 PPI 34*, Peg3 promoter -1, HIF-2a inh 10, CF NFkB block 2 and Mdm2-MdmX inh 10.
`CC(=O)Nc1ccc(S(=O)(=O)Nc2ccccc2C(=O)N2CCCC2)cc1` gave KKLEB cytotox -2, ABHD5 PLIN5 PPI 4, Peg3 promoter -7, HIF-2a inh -1, CF NFkB block -3 and Mdm2-MdmX inh 10.
`COc1ccc(-n2c(O)c(C=Nc3ccccc3)c3ccccc3c2=O)cc1` gave KKLEB cytotox -52*, ABHD5 PLIN5 PPI -6, Peg3 promoter 47, HIF-2a inh 0, CF NFkB block 47 and Mdm2-MdmX inh 38.

Bioassay records from PubChem BioAssay.
